Results filed as inconclusive are left out. Where a call stands in place of a potency, no number is given. Values without a mark were called inactive. Activity calls are given as the source filed them. Calls follow the shape of the dose curve; as a rule, active = well fitted curve in the direction sought with a large enough effect; inconclusive = small, poorly fitted or top-dose-only effect, or another doubt; inactive = no such curve, though single readings can be large; an effect the other way counts as inactive or inconclusive.
Key:
Furin (Homo sapiens) = Furin (Homo sapiens) (UniProt P09958); experiment: Furin counterscreen qHTS for Zika virus inhibitors (AID 1347149); also: nearly all actives have a fitted effect of over 70% in size; also: potency is read from the fitted curve at half-maximal effect
Chain of Furin (Homo sapiens) (P09958 whole entry, looked up): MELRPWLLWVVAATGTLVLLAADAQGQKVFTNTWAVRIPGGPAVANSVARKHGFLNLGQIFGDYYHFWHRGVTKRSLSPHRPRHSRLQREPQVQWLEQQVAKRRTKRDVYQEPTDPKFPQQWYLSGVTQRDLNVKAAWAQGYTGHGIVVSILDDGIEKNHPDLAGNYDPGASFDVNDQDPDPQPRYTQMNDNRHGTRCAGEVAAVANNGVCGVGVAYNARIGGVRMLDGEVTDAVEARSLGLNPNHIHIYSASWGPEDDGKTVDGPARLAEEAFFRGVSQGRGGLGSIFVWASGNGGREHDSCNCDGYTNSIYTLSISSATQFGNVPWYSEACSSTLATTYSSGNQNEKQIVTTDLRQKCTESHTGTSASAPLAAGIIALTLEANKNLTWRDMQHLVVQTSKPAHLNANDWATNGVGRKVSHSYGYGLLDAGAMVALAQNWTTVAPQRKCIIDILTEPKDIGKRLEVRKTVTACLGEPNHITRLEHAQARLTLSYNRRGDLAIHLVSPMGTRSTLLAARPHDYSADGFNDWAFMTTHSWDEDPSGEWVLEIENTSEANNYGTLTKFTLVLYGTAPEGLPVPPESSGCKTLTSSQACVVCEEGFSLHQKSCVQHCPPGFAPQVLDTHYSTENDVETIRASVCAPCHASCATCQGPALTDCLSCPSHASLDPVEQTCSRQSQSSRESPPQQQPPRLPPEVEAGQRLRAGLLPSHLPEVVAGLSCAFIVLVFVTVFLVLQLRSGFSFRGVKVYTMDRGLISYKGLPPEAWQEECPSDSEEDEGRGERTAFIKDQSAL
Method in brief: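 Fluorogenic cleavage of BOC-RVRR-AMC (2 microM final, Km ~15 µM) was monitored (ex 340, em 450 nm) at 37C after 15 min RT preincubation of 5 nM furin with compounds in HEPES pH 7.0 buffer with CaCl2 and Triton X-100. Percent inhibition was fitted to a 4-parameter Hill curve.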

[1] = Confirmatory screen GU Rhodamine qHTS for Zika virus inhibitors qHTS (AID 1347157); also: nearly all actives have a fitted effect of over 70% in size; also: potency is read from the fitted curve at half-maximal effect
Method in brief: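 Unlinked NS2B/NS3, 25 nM; Rhod110 peptide, 1.5 microM; compounds, up to 114 microM. Reaction run 15 min at RT in 10 mM Tris-HCl pH 8.0, 0.01% Tween 20; kinetic fluorescence change fitted with a 4-parameter Hill model.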

[2] = test system: Zika virus NS2B-NS3 protease (linked); experiment: 384 well plate NINDS AMC confirmatory qHTS for Zika virus inhibitors (AID 1347163); also: potency is read from the fitted curve at half-maximal effect; nearly all actives have a fitted effect of over 50% in size
Method in brief: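 Linked protease 5/30/60 nM final; cpds up to 1 mM final, ~15 min preinc. Substrate Ac-VKTGKR-AMC 30 microM final. RT, dark, 25 min; FI ex 355/em 460; normalized to no-enzyme/no-inhibitor ctrls.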

[3] = test system: Zika virus NS2B-NS3 protease (linked construct); experiment: 384 well plate NINDS Rhodamine confirmatory qHTS for Zika virus inhibitors (AID 1347164);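 also: fluorescence from protease cleavage of Ac-LKRR-rhodamine 110 substrate; potency is read from the fitted curve at half-maximal effect; nearly all actives have a fitted effect of over 65% in size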
Method in brief: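 Linked protease at a final 5 nM, 30 nM or 60 nM was preincubated ~15 min with compounds, then given 10 microM Ac-LKRR-Rhodamine 110. Fluorescence (ex 485/em 538 nm) after 25 min in the dark at room temperature.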

[4] = Confirmatory screen NINDS Rhodamine qHTS for Zika virus inhibitors (AID 1347161); also: nearly all actives have a fitted effect of over 60% in size; also: potency is read from the fitted curve at half-maximal effect
Method in brief: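 Rhodamine110-peptide cleavage (1.5 µM substrate) by 25 nM linked NS2B-NS3 enzyme at pH 8.0 (Tris, Tween 20), after 15 min RT preincubation with compounds; 15-min fluorescence change normalized to controls and Hill-fitted.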

[5] = target: Calcium and integrin-binding protein 1 (Homo sapiens) (UniProt Q99828); experiment: Primary qHTS for Identification of Calcium Integrin Binding Protein 1 (CIB1) Competitor (AID 1508620);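 also: GST tagged CIB1 binding a fluorescein labelled alphaIIb integrin peptide tracer; top concentration of the series differs between compounds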
Chain of Calcium and integrin-binding protein 1 (Homo sapiens) (Q99828 whole entry, looked up): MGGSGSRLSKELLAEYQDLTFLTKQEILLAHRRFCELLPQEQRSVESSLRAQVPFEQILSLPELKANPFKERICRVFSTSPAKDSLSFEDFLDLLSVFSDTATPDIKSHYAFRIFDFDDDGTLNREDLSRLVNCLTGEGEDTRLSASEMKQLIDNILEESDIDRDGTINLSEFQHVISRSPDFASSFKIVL
Method in brief: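 Fluorescence polarization competition: CIB1-GST (1 uM final) preincubated with compound 15 min at room temperature, then FITC-labeled alphaIIb peptide (100 nM final) added for another 15 min. Polarization read at Ex 480/Em 540.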

[6] = Tertiary RLuc qRT-PCR qHTS assay for Zika virus inhibitors (AID 1347169); also: top concentration of the series differs between compounds; nearly all actives have a fitted effect of over 55% in size
Method in brief: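 Vero cells (1,000 per well) plated overnight at 37 degrees C, treated with compound in DMSO, then infected with recombinant ZIKV-RLuc (Cambodian) at MOI 1-2 for 48-72 hrs. Live-cell Renilla luciferase substrate added; luminescence read after 1-1.5 hrs.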

[7] = ZIKV-mCherry secondary qHTS for Zika virus inhibitors (AID 1347158); also: top concentration of the series differs between compounds
Method in brief: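 Vero cells, 5,000/well, plated overnight at 37 °C, then compound added and infected with recombinant ZIKV-mCherry at MOI 1 for 48-72 h. PFA-fixed, Hoechst nuclear stain, high-content imaging; cells with mCherry intensity above 450 RFU scored infected, reported as percent infection.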

O=C(Nc1c(C(=O)O)oc2ccccc12)c1ccc(C(F)(F)F)cc1
Potency (Furin (Homo sapiens)): inactive | Potency [1]: 15.8 µM (active) | Potency [2]: 316 µM (active) | Potency [3]: 100 µM (active)

O=C(OCC#CCSc1nnc(-c2cccc3ccccc23)o1)c1ccc(OC(F)F)cc1
Potency (Furin (Homo sapiens)): 41.8 µM (active) | Potency [1]: inactive | Potency [4]: inactive | outcome [5]: inactive

O=C(OCC#CCSc1nnc(-c2cccc3ccccc23)o1)c1sc(Cl)c(Cl)c1Cl
Potency (Furin (Homo sapiens)): 14.8 µM (active) | Potency [1]: inactive | Potency [4]: inactive | Potency [6]: inactive | outcome [5]: inactive

O=C(OCc1cccc(C(F)(F)F)c1)c1ccc(-c2nnn(Cc3ccc(F)cc3)n2)cc1
Potency (Furin (Homo sapiens)): inactive | Potency [1]: inactive | Potency [4]: inactive | Potency [6]: inactive

O=S(=O)(Nc1ccc(O)c(NS(=O)(=O)c2ccccc2)c1)c1ccccc1
Potency (Furin (Homo sapiens)): inactive | Potency [1]: inactive | Potency [4]: inactive | Potency [6]: inactive | outcome [5]: inactive

O=C(OCC#CCSc1nnc(-c2ccccc2Cl)o1)c1ccc(F)cc1
Potency (Furin (Homo sapiens)): inactive | Potency [1]: inactive | Potency [4]: inactive | Potency [6]: inactive | outcome [5]: inactive

O=C(/C=C/c1ccc(C(F)(F)F)cc1)OC(C(=O)NC1CC1)c1ccccc1 (stereo not given)
Potency (Furin (Homo sapiens)): inactive | Potency [1]: inactive | Potency [4]: inactive | Potency [6]: inactive

O=C(OCC#CCSc1nnc(-c2ccc(F)cc2)o1)c1ccc(F)cc1
Potency (Furin (Homo sapiens)): inactive | Potency [1]: inactive | Potency [4]: inactive | Potency [6]: inactive | outcome [5]: inactive

O=C(CSc1ncccc1C(=O)Oc1ccccc1Cl)Nc1ccccc1Cl
Potency (Furin (Homo sapiens)): inactive | Potency [1]: inactive | Potency [4]: inactive | Potency [6]: inactive

CC(C)c1nn2c(=O)cc(COC(=O)c3ccc(NC(=O)c4ccccc4Cl)cc3)nc2s1
Potency (Furin (Homo sapiens)): inactive | Potency [1]: inactive | Potency [6]: inactive

Cc1nn2c(=O)cc(COC(=O)c3ccc(NC(=O)c4ccc(C(C)(C)C)cc4)cc3)nc2s1
Potency (Furin (Homo sapiens)): 52.7 µM (active) | Potency [4]: 39.8 µM (active)

O=C(Nc1cccc(C(=O)OCc2cc(=O)n3nc(C4CC4)sc3n2)c1)c1ccc(F)cc1
Potency (Furin (Homo sapiens)): inactive | Potency [7]: inactive | Potency [4]: 31.6 µM (active) | Potency [2]: 89.1 µM (active) | Potency [6]: inactive

CCCCc1nn2c(=O)cc(COC(=O)c3ccc(NC(=O)c4cccc(OC)c4)cc3)nc2s1
Potency (Furin (Homo sapiens)): 41.8 µM (active) | Potency [1]: inactive | Potency [6]: inactive

COC(=O)c1ccc(NC(=O)CSc2ccc(-c3sc(-c4ccccc4)nc3C)nn2)cc1
Potency (Furin (Homo sapiens)): 46.9 µM (active) | Potency [1]: inactive | Potency [6]: inactive

O=c1oc2ccc3ccccc3c2cc1-c1nnc(Nc2cccc(C(F)(F)F)c2)s1
Potency (Furin (Homo sapiens)): inactive | Potency [1]: inactive | Potency [6]: inactive

CC(NC(=O)C1CCN(S(=O)(=O)c2ccc3nc4c(c(C(=O)O)c3c2)CCCC4)CC1)c1ccccc1 (stereo not given)
Potency (Furin (Homo sapiens)): inactive | Potency [1]: inactive | Potency [6]: inactive

COc1ccc(C(=O)Nc2ccc(C(=O)OCc3cc(=O)n4nc(C(C)C)sc4n3)cc2)cc1
Potency (Furin (Homo sapiens)): 59.1 µM (active) | Potency [7]: inactive | Potency [6]: inactive

Source: PubChem BioAssay (NCATS)
